Measured values reported in publication PMC4336329 (PLoS ONE, 2015).
About 14,000 (4.5%) of roughly 310,000 compounds showed an effect of 50% or more. The effect is printed as a negative number. Shown is part of a subset that was picked to be rich in strong results.

These compounds were tested against human ether-à-go-go-related gene (hERG) potassium channel (human, UniProt Q12809) (assay: primary screen, population patch clamp on CHO cells stably expressing hERG; higher = less effect of the substance).
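Further: peak tail current of the secondary pulse compared with the same well before compound.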

Chain of human ether-à-go-go-related gene (hERG) potassium channel (Q12809 whole entry, looked up): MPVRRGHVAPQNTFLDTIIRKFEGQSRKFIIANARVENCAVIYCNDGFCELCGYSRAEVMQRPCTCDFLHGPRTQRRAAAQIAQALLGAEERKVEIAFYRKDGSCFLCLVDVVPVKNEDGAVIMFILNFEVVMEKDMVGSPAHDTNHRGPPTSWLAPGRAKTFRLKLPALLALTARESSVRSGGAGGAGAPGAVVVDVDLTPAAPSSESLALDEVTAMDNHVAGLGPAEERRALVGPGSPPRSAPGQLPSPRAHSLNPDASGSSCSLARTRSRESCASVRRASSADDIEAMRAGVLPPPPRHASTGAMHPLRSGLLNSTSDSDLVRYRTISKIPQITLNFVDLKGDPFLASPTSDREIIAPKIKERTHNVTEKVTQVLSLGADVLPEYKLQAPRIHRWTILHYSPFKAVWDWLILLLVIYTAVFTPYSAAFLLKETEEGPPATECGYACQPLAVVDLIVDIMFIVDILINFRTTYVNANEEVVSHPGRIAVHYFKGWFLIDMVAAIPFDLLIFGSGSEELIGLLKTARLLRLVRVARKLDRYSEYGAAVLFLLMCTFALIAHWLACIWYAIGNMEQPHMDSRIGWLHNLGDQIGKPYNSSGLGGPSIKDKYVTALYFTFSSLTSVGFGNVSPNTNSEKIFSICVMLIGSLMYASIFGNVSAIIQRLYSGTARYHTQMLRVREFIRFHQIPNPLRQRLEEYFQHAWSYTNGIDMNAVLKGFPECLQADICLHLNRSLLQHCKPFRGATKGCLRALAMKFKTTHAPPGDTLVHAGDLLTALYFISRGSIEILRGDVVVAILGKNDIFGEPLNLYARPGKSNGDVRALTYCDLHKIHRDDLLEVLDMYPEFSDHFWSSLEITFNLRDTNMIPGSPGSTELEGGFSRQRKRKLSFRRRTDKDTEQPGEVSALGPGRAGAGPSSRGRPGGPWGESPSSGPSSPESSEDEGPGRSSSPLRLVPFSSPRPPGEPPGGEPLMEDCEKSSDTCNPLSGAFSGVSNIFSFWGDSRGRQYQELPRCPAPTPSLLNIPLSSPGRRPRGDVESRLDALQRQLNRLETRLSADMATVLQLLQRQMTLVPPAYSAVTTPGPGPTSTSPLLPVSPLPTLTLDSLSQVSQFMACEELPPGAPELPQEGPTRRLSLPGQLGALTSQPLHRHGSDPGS

Question: `CC(=O)Nc1ccc(OCC(O)CN2CCCCC2C)cc1.Cl` (centres unmarked) was tested. Which “hERG current change (%, negative = inhibition) at 10uM” value did it give?
Answer: 3.85%

Question: Which “hERG current change (%, negative = inhibition) at 10uM” value does the source give for `CCOC(=O)C1(Cc2cccc(F)c2)CCN(Cc2cnc(C)s2)CC1` here?
Answer: -2.73%

Question: `CCOC(=O)CSc1nc2cc3c(cc2cc1C#N)OCCO3` was tested. Which “hERG current change (%, negative = inhibition) at 10uM” value did it give?
Answer: 19%

Question: How did the “hERG current change (%, negative = inhibition) at 10uM” value turn out when `CCCN(CC(=O)Nc1ccccc1C)C(=O)c1ccc(N2CCCCC2)c([N+](=O)[O-])c1` was run?
Answer: -43.7%

Question: For `CN(C)S(=O)(=O)c1cccc(NC(=O)CSc2nc3ccccc3[nH]2)c1`, which “hERG current change (%, negative = inhibition) at 10uM” value is on record?
Answer: -22.2%

Question: With `COc1cccc(CN2CCN(Cc3ccc4c(NC(C)=O)cccc4n3)CC2CCO)c1` (centres unmarked) as the compound, how does the “hERG current change (%, negative = inhibition) at 10uM” value read?
Answer: 5.13%

Question: Which “hERG current change (%, negative = inhibition) at 10uM” value does the source give for `Cc1nc(C(=O)O)nn1-c1ccc([N+](=O)[O-])cc1` here?
Answer: 2.84%

Question: For `CC(C)C(=O)NC(Nc1cccc2cccnc12)C(Cl)(Cl)Cl` (centres unmarked), which “hERG current change (%, negative = inhibition) at 10uM” value is on record?
Answer: -17.8%

Question: For `CCCn1c(SCC(=O)Nc2cccc(C(=O)OC)c2)nnc1-c1cccnc1`, which “hERG current change (%, negative = inhibition) at 10uM” value is on record?
Answer: -42%

Question: `O=C(Cc1ccccc1[N+](=O)[O-])Nc1ccc2c(c1)OCO2` was tested. Which “hERG current change (%, negative = inhibition) at 10uM” value did it give?
Answer: -40.1%

Question: How did the “hERG current change (%, negative = inhibition) at 10uM” value turn out when `CCCC(=O)N1CCN(Cc2ccc3c(c2)OCO3)CC1` was run?
Answer: -3.83%

Question: With `CCCCNC(=O)O[C@H]1C[C@@H]2CCN3C(=O)CCC(C)(C)[C@H](C1)[C@H]23` as the compound, how does the “hERG current change (%, negative = inhibition) at 10uM” value read?
Answer: -23.5%

Question: With `COc1ccc(N2CC(C(=O)N3CCOCC3)CC2=O)cc1` (centres unmarked) as the compound, how does the “hERG current change (%, negative = inhibition) at 10uM” value read?
Answer: 18.3%

Question: How did the “hERG current change (%, negative = inhibition) at 10uM” value turn out when `O=C(NCCc1ccccc1F)C1CCC(=O)N(CCCN2CCCC2=O)C1` (centres unmarked) was run?
Answer: -7.84%

Question: For `Cc1ccc2nc(-c3ccncc3)cc(C(=O)Nc3ccc4c(c3)OCCO4)c2c1`, which “hERG current change (%, negative = inhibition) at 10uM” value is on record?
Answer: 3.46%

Question: Which “hERG current change (%, negative = inhibition) at 10uM” value does the source give for `CCOC(=O)N1CCN(CC(=O)Nc2ccc(OC)cc2)CC1` here?
Answer: -15.2%

Question: With `CCn1nnnc1SCC(=O)Nc1cc(OC)cc(OC)c1` as the compound, how does the “hERG current change (%, negative = inhibition) at 10uM” value read?
Answer: 11.8%

Question: For `CN1CCN(c2nc3ccccn3c(=O)c2/C=C(\C#N)S(=O)(=O)c2ccc(Cl)cc2)CC1`, which “hERG current change (%, negative = inhibition) at 10uM” value is on record?
Answer: -51.9%

Question: `Cc1ccc(-c2nc3c(=O)n(C)c4ccccc4c3o2)cc1` was tested. Which “hERG current change (%, negative = inhibition) at 10uM” value did it give?
Answer: 22.3%

Question: `O=C(OCc1ccccc1)/C(=C/c1cccc([N+](=O)[O-])c1)NC(=O)c1ccco1` was tested. Which “hERG current change (%, negative = inhibition) at 10uM” value did it give?
Answer: -63.3%

Question: `COc1ccc(-n2nc(C(=O)NCC(=O)NC(C)C)c3ccccc3c2=O)cc1Cl` was tested. Which “hERG current change (%, negative = inhibition) at 10uM” value did it give?
Answer: 4.05%

Question: With `CCN1CCCC1CNC(=O)c1cc2c(-c3ccc(Cl)cc3)nn(C)c2s1` (centres unmarked) as the compound, how does the “hERG current change (%, negative = inhibition) at 10uM” value read?
Answer: -62.4%

Question: Which “hERG current change (%, negative = inhibition) at 10uM” value does the source give for `COc1ccc(/C=C/C(=O)NCCc2ccc(S(N)(=O)=O)cc2)cc1` here?
Answer: 3.55%

Question: `CN(C(=O)CN1CCN(c2ccc([N+](=O)[O-])cn2)CC1)c1ccccc1` was tested. Which “hERG current change (%, negative = inhibition) at 10uM” value did it give?
Answer: -49.1%

Question: Which “hERG current change (%, negative = inhibition) at 10uM” value does the source give for `O=C(CN(C(=O)CCC(=O)Nc1ccccn1)c1ccc(F)cc1)NCc1ccco1` here?
Answer: 14.2%

Question: How did the “hERG current change (%, negative = inhibition) at 10uM” value turn out when `O=C(Nc1ccnn1C1CCN(C(=O)c2cc(Cl)ccc2F)CC1)C1CCOC1` (centres unmarked) was run?
Answer: 23.6%

Question: How did the “hERG current change (%, negative = inhibition) at 10uM” value turn out when `Cc1cc(C)cc(NC(=O)CCCCCN2C(=O)[C@@H]3Cc4ccccc4CN3C2=O)c1` was run?
Answer: -51.9%

Question: Which “hERG current change (%, negative = inhibition) at 10uM” value does the source give for `NC1=NC(=O)C(CC(=O)c2ccc(Cl)cc2)S1` (centres unmarked) here?
Answer: 1.23%

Question: How did the “hERG current change (%, negative = inhibition) at 10uM” value turn out when `CCCOc1ccc2oc(=O)c3c(c2c1)CCCN3C(=O)CN1CCc2ccccc2C1` was run?
Answer: -24.1%

Question: `CCCCNC(=S)N/N=C1\CCCCc2ccccc21` was tested. Which “hERG current change (%, negative = inhibition) at 10uM” value did it give?
Answer: -64.4%

Question: For `O=C(O)c1ccc(S(=O)(=O)N2CCCc3ccccc32)cc1`, which “hERG current change (%, negative = inhibition) at 10uM” value is on record?
Answer: 19.7%

Question: `CCOc1ccc(Nc2nc(N)nc(CSC(=S)N3CCOCC3)n2)cc1` was tested. Which “hERG current change (%, negative = inhibition) at 10uM” value did it give?
Answer: -2%

Question: With `COc1ccc([C@H]2CC(=O)C=C(c3cc4ccccc4c4ccccc34)C2)cc1` as the compound, how does the “hERG current change (%, negative = inhibition) at 10uM” value read?
Answer: 13.6%

Question: With `COc1cccc(Cn2c(=O)oc3ccccc32)c1` as the compound, how does the “hERG current change (%, negative = inhibition) at 10uM” value read?
Answer: 4.3%

Question: For `CCC(=O)N1CCN(c2ccccc2NC(=O)c2cccs2)CC1`, which “hERG current change (%, negative = inhibition) at 10uM” value is on record?
Answer: -50.4%

Question: Which “hERG current change (%, negative = inhibition) at 10uM” value does the source give for `OCC1(Cc2ccccc2)CCN(Cc2cnc(-c3cccc4ccccc34)nc2)CC1` here?
Answer: 10.8%

Question: How did the “hERG current change (%, negative = inhibition) at 10uM” value turn out when `Cn1c(=O)c2c(nc(N3CCN(c4ccc([N+](=O)[O-])cc4)CC3)n2C)n(C)c1=O` was run?
Answer: -76.2%

Question: With `FC(F)(F)c1cccc(Cc2noc(CN3CCCC(CN4CCCC4)C3)n2)c1` (centres unmarked) as the compound, how does the “hERG current change (%, negative = inhibition) at 10uM” value read?
Answer: -45.5%

Question: Which “hERG current change (%, negative = inhibition) at 10uM” value does the source give for `Cc1cc(C)n(-c2nc3c(c(=O)[nH]c(=O)n3C)n2CC(O)COc2ccc(Cl)cc2Cl)n1` (centres unmarked) here?
Answer: -3.56%

Question: Which “hERG current change (%, negative = inhibition) at 10uM” value does the source give for `C=CCn1c(SCc2ccc([N+](=O)[O-])cc2)nnc1C(C)NC(=O)c1ccccc1` (centres unmarked) here?
Answer: -54.5%

Question: How did the “hERG current change (%, negative = inhibition) at 10uM” value turn out when `CCCN1CCC(=O)N([C@H](CSc2ccc(C)cc2)c2ccccc2)CC1` was run?
Answer: -76%

Question: For `O=C(CN1C(=O)NC2(CCCCCC2)C1=O)N1CCN(S(=O)(=O)c2ccc(Cl)cc2)CC1`, which “hERG current change (%, negative = inhibition) at 10uM” value is on record?
Answer: -23.9%

Question: With `COc1ccc(Cl)cc1NC(=O)CSc1nc(C)cc(C)n1` as the compound, how does the “hERG current change (%, negative = inhibition) at 10uM” value read?
Answer: -32.6%

Question: For `CCC(=O)N1CCN(c2ccccc2NC(=S)NC(=O)c2cccc([N+](=O)[O-])c2)CC1`, which “hERG current change (%, negative = inhibition) at 10uM” value is on record?
Answer: -69.9%

Question: With `O=C(Nc1cccnc1)c1ccc(N2CCOCC2)c([N+](=O)[O-])c1` as the compound, how does the “hERG current change (%, negative = inhibition) at 10uM” value read?
Answer: 21.7%

Question: With `CCOC(=O)Cn1c(=O)oc2cc(S(=O)(=O)Nc3cc(OCC)ccc3OCC)ccc21` as the compound, how does the “hERG current change (%, negative = inhibition) at 10uM” value read?
Answer: -42.3%

Question: With `CCCCNc1c(-c2ccc(-c3ccc(C(C)=O)cc3)c(OC)c2)nc2cnccn12.O=C(O)C(F)(F)F` as the compound, how does the “hERG current change (%, negative = inhibition) at 10uM” value read?
Answer: -52.3%

Question: `COc1ccccc1OCCCCN1CCCCC1` was tested. Which “hERG current change (%, negative = inhibition) at 10uM” value did it give?
Answer: -1.89%

Question: How did the “hERG current change (%, negative = inhibition) at 10uM” value turn out when `Cc1ccc(C(=O)NCCN2C3=NC[C@H](C)N3C[C@H]2Cc2ccc(O)cc2)cc1Br` was run?
Answer: -8.85%

Question: `C=C(C)COc1ccc(-c2[nH]ncc2-c2ccc(OC)c(OC)c2)c(O)c1` was tested. Which “hERG current change (%, negative = inhibition) at 10uM” value did it give?
Answer: -0.891%

Question: For `COc1ccccc1N1CCN(CC(=O)c2ccc(F)cc2)CC1.Cl`, which “hERG current change (%, negative = inhibition) at 10uM” value is on record?
Answer: 15.7%

Question: With `CN(CCOc1ccc(Br)cc1)CC(O)COc1ccc(C#N)cc1` (centres unmarked) as the compound, how does the “hERG current change (%, negative = inhibition) at 10uM” value read?
Answer: -16.3%

Question: How did the “hERG current change (%, negative = inhibition) at 10uM” value turn out when `CN1CCN(CCCNC(=O)c2cc3c(-c4ccc(Cl)cc4)nn(C)c3s2)CC1` was run?
Answer: -40.1%
